Among the data in PubChem BioAssay (NCI) are growth values, retold here.

This is part of a sample that, as a whole, favours compounds with a hit. Of some 83,000 tested, about 20% had one in any assay.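 Interpretation: 100, growth as untreated; towards 0, rising growth inhibition; 0, no net growth; 0 to -100, cell death. Compounds scoring below 10 were considered active.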 Values without a mark were called inactive. Activity calls are given as the source filed them.

One assay relates to OVCAR-3 ovarian. The experiment in a line: NCI-60 one-dose screen, 48 h (100 = growth as untreated, 0 = no growth, -100 = all killed). As to conditions: 10 µM unless noted.
Consider `COc1ccc(NC(=O)c2sc3c(=O)[nH]c(C(F)(F)F)nc3c2C)cc1`, for which the growth was 112%.
Still for that read-out and setting: with `O=C(Nc1cccc(Cl)c1)Nc1ccccc1Cl` the figure was 78.4%; with `NC(=O)N/N=C\c1ccc([N+](=O)[O-])o1`, 109%.
As to `CCN(CC)Cc1cc(Nc2ccnc3ccc(OC)cc23)ccc1O`, the growth was 50.8%.
Turning to `CC(C)(C)c1nn(-c2ccccc2)c2c1C(=O)CSC(c1ccc3c(c1)OCO3)N2` (configuration not stated), the growth is 93.2%.
The same measure, in the same setting: the result for `CN(C)N1C(=O)c2c(Cl)c(Cl)c(Cl)c(Cl)c2C1=O` reads 122%.
For `C=CCOc1ccc2c(C)cc(=O)oc2c1`, the growth is 105%.
`O=C(CSc1nc2c(n1Nc1ccccc1)-c1ccccc1SC2)Nc1nccs1`: the growth is 98.6%.
The same measure, in the same setting: the result for `CCNC(=O)c1ccc2c(c1)nc(-c1ccc(Cl)cc1)n2-c1cc(C(C)(C)C)[nH]n1` reads 21.5%; that for `CCn1c(=O)c(C(=O)NCCCO)c(O)c2ccccc21`, 155%.
Still for that read-out and setting: with `COc1cc(NCC(O)CN(CC(C)C)CC(C)C)c2ncccc2c1` (configuration not stated) the figure was 47.4%.
The same measure, in the same setting: the result for `CCN(CC)c1ccc(/C=N/N=C(N)N)cc1` reads 4.63% (active); that for `Cc1ccc(C)c2c1SC1=NNC(Oc3ccc(Cl)cc3)=C(C#N)C(=N)N12`, 110%; that for `CCOC(=O)C(Cc1ccccc1)n1c(O)c(/C=N/c2ncc(Cc3ccc(Cl)cc3Cl)s2)sc1=S` (configuration not stated), 17.9%.
As to `COc1ccc(-c2cnc(-c3ccncc3-c3cccc(OC)c3)o2)cc1`, the growth was -13.1% (active).
Consider `Cc1ccc(OC2=C(C#N)C(=N)N3C(=NN2)Sc2c(C)ccc(C)c23)cc1`, for which the growth was 117%.
Still for that read-out and setting: with `O=C(Nc1ccncc1)C(=O)c1cn(S(=O)(=O)c2cccc(Cl)c2F)c2ccccc12` the figure was 74.7%; with `COc1ccc(C(=O)OC2C(OC3C(O)COC(O[C@H]4C[C@H]5[C@@H]6CC=C7C[C@@H](O)CC[C@]7(C)[C@H]6CC[C@]5(C)[C@H]4[C@H](C)C(=O)CCC(C)C)C3OC(C)=O)OCC(O)C2O)cc1` (some centres not stated), 53.4%.
Turning to `C[C@@H]1N=C(c2ccc3ccccc3c2)Nc2nc3ccccn3c2C1=O`, the growth was 16.9%.
The same measure, in the same setting: with `O=[N+]([O-])c1ccc(N=Nc2c(NNc3ccc([N+](=O)[O-])cn3)cc(S(=O)(=O)O)c3ccccc23)nc1` the figure was -5.33% (active).
In the case of `CN1CCC2(CC1)N=C(SCC(=O)Nc1cnc3ccccc3c1)C(c1ccc(Br)cc1)=N2`, the growth was 35.4%.
Still for that read-out and setting: the result for `Nc1c(C(=O)C[C@@H](N)CO)ccc2c1C(=O)CCO2` reads 23.5%; that for `Cc1c2c(cc3c1[nH]c1ccccc13)C=NCC2`, 101%.
The same measure, in the same setting: the result for `O=S1(=O)NCCCN1CCNc1nccc(-c2c(-c3cccc(O)c3)nc3sccn23)n1` reads 73.3%; that for `C=CC(=O)N1CN(C(=O)C=C)CN(C(=O)C=C)C1`, 4.76% (active).

The subject of the next assay is HS 578T breast. The description is as above. As to conditions: 10 µM unless noted.
Turning to `COc1ccc(NC(=O)c2sc3c(=O)[nH]c(C(F)(F)F)nc3c2C)cc1`, the growth was 104%.
Still for that read-out and setting: with `O=C(Nc1cccc(Cl)c1)Nc1ccccc1Cl` the figure was 90.7%.
With `NC(=O)N/N=C\c1ccc([N+](=O)[O-])o1`, the growth was 79.2%.
Same read-out and setting: the result for `CCN(CC)Cc1cc(Nc2ccnc3ccc(OC)cc23)ccc1O` reads 77.2%.
As to `CC(C)(C)c1nn(-c2ccccc2)c2c1C(=O)CSC(c1ccc3c(c1)OCO3)N2` (configuration not stated), the growth is 101%.
Still for that read-out and setting: the result for `CN(C)N1C(=O)c2c(Cl)c(Cl)c(Cl)c(Cl)c2C1=O` reads 99%; that for `O=c1c2cc(Cl)ccc2oc2ccc(OCCCCCN3CCCCC3)cc12`, 80.5%; that for `O=C(CSc1nc2c(n1Nc1ccccc1)-c1ccccc1SC2)Nc1nccs1`, 93.5%.
The same measure, in the same setting: with `CCNC(=O)c1ccc2c(c1)nc(-c1ccc(Cl)cc1)n2-c1cc(C(C)(C)C)[nH]n1` the figure was 59.7%.
Take `CC(C)CC1NC(=O)C(CC(C)C)N(CO)C1=O` (configuration not stated): the growth was 106%.
The same measure, in the same setting: the result for `CCn1c(=O)c(C(=O)NCCCO)c(O)c2ccccc21` reads 92.1%; that for `COc1cc(NCC(O)CN(CC(C)C)CC(C)C)c2ncccc2c1` (configuration not stated), 84.7%.
Consider `CC(=O)Nc1ccc(/C=N/N2CCCCCC2)cc1`, for which the growth was 96.3%.
On the same count and under the same terms, the result for `O=c1oc2ccccc2cc1-c1cc(-c2ccc(-c3cc(-c4cc5ccccc5oc4=O)nc(-c4cc5ccccc5oc4=O)c3)cc2)cc(-c2cc3ccccc3oc2=O)n1` reads 104%.
The same measure, in the same setting: the result for `CCN(CC)c1ccc(/C=N/N=C(N)N)cc1` reads 55.3%.
In the case of `Cc1ccc(C)c2c1SC1=NNC(Oc3ccc(Cl)cc3)=C(C#N)C(=N)N12`, the growth was 103%.
Still for that read-out and setting: with `CCOC(=O)C(Cc1ccccc1)n1c(O)c(/C=N/c2ncc(Cc3ccc(Cl)cc3Cl)s2)sc1=S` (configuration not stated) the figure was -3.53% (active); with `COc1ccc(-c2cnc(-c3ccncc3-c3cccc(OC)c3)o2)cc1`, 53.3%; with `Cc1ccc(OC2=C(C#N)C(=N)N3C(=NN2)Sc2c(C)ccc(C)c23)cc1`, 107%.
As for `O=C(Nc1ccncc1)C(=O)c1cn(S(=O)(=O)c2cccc(Cl)c2F)c2ccccc12`, the growth was 84.7%.
Same read-out and setting: the result for `CN1C(=O)NC(Cc2c[nH]c3c(Cl)cccc23)C1=O` (configuration not stated) reads 103%; that for `COc1ccc(C(=O)OC2C(OC3C(O)COC(O[C@H]4C[C@H]5[C@@H]6CC=C7C[C@@H](O)CC[C@]7(C)[C@H]6CC[C@]5(C)[C@H]4[C@H](C)C(=O)CCC(C)C)C3OC(C)=O)OCC(O)C2O)cc1` (some centres not stated), -29.3% (active); that for `C[C@@H]1N=C(c2ccc3ccccc3c2)Nc2nc3ccccn3c2C1=O`, 29.3%.
On to `CS(=O)(=O)c1ccc(C(=O)N/N=C/c2ccccc2Cl)cc1`, for which the growth was 98.1%.
Still for that read-out and setting: the result for `CC1=C(O)C(=O)CC1` reads 107%.
On to `O=C(N/N=C/c1ccc([N+](=O)[O-])cc1)c1ccccc1Nc1ccnc(C(F)(F)F)c1`, for which the growth is -27.6% (active).
On the same count and under the same terms, the result for `Cc1ccc(C(CN(C)C)C(=O)c2ccccc2)cc1` (configuration not stated) reads 83.5%; that for `CN1CCC2(CC1)N=C(SCC(=O)Nc1cnc3ccccc3c1)C(c1ccc(Br)cc1)=N2`, 24%.
The same measure, in the same setting: the result for `Nc1c(C(=O)C[C@@H](N)CO)ccc2c1C(=O)CCO2` reads 110%; that for `Cc1ccncc1NC=O`, 109%; that for `Cc1c2c(cc3c1[nH]c1ccccc13)C=NCC2`, 99.1%.
With `O=S1(=O)NCCCN1CCNc1nccc(-c2c(-c3cccc(O)c3)nc3sccn23)n1`, the growth is 70.4%.
On to `CCc1c(C)c2ccc(O)c(-c3cc(-c4ccccc4)c(C#N)c(=O)[nH]3)c2oc1=O`, for which the growth was 118%.
As for `COc1ccc2nc3cc(Cl)ccc3c(NC(=O)CSc3ccc(Cl)cc3)c2c1`, the growth was -43.2% (active).
With `C=CC(=O)N1CN(C(=O)C=C)CN(C(=O)C=C)C1`, the growth was 71.8%.
As to `CCCC(CCC)(C(N)=O)C(=O)O`, the growth is 106%.
On the same count and under the same terms, the result for `C=CCCCCOc1cccc(/C=C2\N=C3SCCCN3C2=O)c1` reads 112%.
